The list is not random: actives were taken first. Their share in the collection is about 8.8%.
IL1B secr inh: inhibitors of inflammasome signaling (IL-1 beta secretion); activity change, % at 57.5 µM; THP-1 LPS/ATP IL-1B secretion, AlphaLISA, 16 h; active compounds read low; AID 743279; actives 4.7% (n = 360,000); in the data active means activity change below about -50%; inconclusive means mostly about -30% to -49%
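THP-1 cells pretreated 1 hr with compounds (up to 57.5 uM final), then stimulated with LPS (250 ng/mL final) plus ATP (1.25 mM final); secreted IL-1B measured by AlphaLISA after 16 hr, decreased signal indicating inhibition.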
KB-V1 MDR tox: KB-V1 MDR subline cytotoxicity | KB-V1 MDR cells viability, CellTiter-Glo, 72 h | Potency, µM (titrated, usually from 46.1 µM), usual class: cytotoxic | actives 3.4% (n = 400,000); further: nearly all actives have a fitted effect of over 60% in size
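KB-V1 cells (P-gp-expressing MDR subline of KB-3-1) in phenol-red-free DMEM with 10% FBS were exposed to library compounds over a concentration series for 72 h at 37 degrees C. Viability read by CellTiter-Glo luminescence; concentration-effect curves fitted after normalization.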
HT1080NT lethal: kills 2HG-producing HT-1080-NT fibrosarcoma cells. HT-1080-NT fibrosarcoma viability, CellTiter-Glo ATP luminescence, 48 h. Potency, µM (doses to about 46.1 µM), most hits filed as cytotoxic. actives 1.6% (n = 360,000);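 further: NT is the 2HG producing partner of a matched IDH1 knockdown line; nearly all actives have a fitted effect of over 55% in size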
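Fibrosarcoma NT cells, 750 per well in 5% FBS RPMI, were exposed to compound for 48 hours. Viability: CellTiter-Glo luminescence.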
HT1080 IDH1KD tx: toxicity to HT-1080 IDH1 knockdown cells (counter line); HT-1080 IDH1 knockdown viability, ATP luminescence, 48 h; actives 2% (n = 360,000); AID 686971; Potency, µM (doses to about 46.1 µM), most hits filed as cytotoxic
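In this qHTS, HT-1080 cells depleted of IDH1 are exposed for 48 h at 37 °C to compound titrations. Toxicity is scored from CellTiter-Glo luminescence, with DMSO as full viability and medium alone as none.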
KB-3-1 tox: KB-3-1 parental cell cytotoxicity; KB-3-1 viability, CellTiter-Glo ATP luminescence, 72 h; Potency, µM (top dose mostly 46.1 µM), usual class: cytotoxic; actives 1.4% (n = 400,000); AID 1347075; further: nearly all actives have a fitted effect of over 60% in size
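Luminescent ATP read-out (CellTiter-Glo) measures survival of drug-naive KB-3-1 cells after 72 h compound exposure at 37 °C. Titration series was screened from lowest to highest concentration, with DMSO vehicle plates as background controls.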
Numbers stand for hits; i = inactive; ? = inconclusive; nt = not tested or not shown; ! = not confirmed by another sample; [ ] = remark or other dose. Unless noted, the call rests on the fitted dose curve; in most records, active means well fitted curve in the direction sought with a large enough effect; inconclusive means small, poorly fitted or top-dose-only effect, or another doubt; inactive means no such curve, though single readings can be large; an effect the other way counts as inactive or inconclusive.

SMILES	IL1B secr inh	KB-V1 MDR tox	HT1080NT lethal	HT1080 IDH1KD tx	KB-3-1 tox
COc1ccc(NC(=S)NNC(=O)c2nnn(-c3ccccc3)c2C)cc1	i	18.4µM	i	i	i
O=C1CC(N2CCN(C/C=C/c3ccccc3)CC2)C(=O)N1Cc1ccc(N2CCCC2=O)cc1 (configuration not stated)	i	10µM	i	i	?
CC(C)c1cc(CN2C(C)COCC2C)cc(C(C)C)c1O (configuration not stated)	i	16.4µM	i	i	?
CC(C)C(N)c1csc(NC(=O)Nc2ccc(OC(F)(F)F)cc2)n1 (configuration not stated)	-70.4	i	8.2µM	20.6µM	?
COc1ccc(OC)c(N(CC(=O)N2CCN(c3cc(Cl)ccc3C)CC2)S(C)(=O)=O)c1	i	23µM	?	?	i
Cc1cc(CCNC=O)c(C)c2c1oc1ccccc12	i	?	i	i	?
Cc1cc(C)n(C(C)CC(=O)Nc2ccc3c(c2)OCO3)n1 (configuration not stated)	i	i	i	i	i
CC(Nc1cc(N2CCN(C(=O)C(C)(C)C)CC2)ccc1[N+](=O)[O-])c1ccccc1 (configuration not stated)	i	10µM	i	i	?
CCCCC1=CC2=C(c3ccco3)C(=O)C(C)(OC(=O)c3ccc(OC)cc3)C(=O)C2=CN1CC(C)C (configuration not stated)	i	i	i	i	i
CCc1ccc(Nc2nc3ccccc3nc2NS(=O)(=O)c2ccccc2)cc1	nt	18.4µM	nt	nt	?
O=C(CCNc1ccc(Cc2ccncc2)cc1)c1cccc([N+](=O)[O-])c1	-108.6	i	i	?	i
Cc1cccc(-n2c3c(cc(-c4nc(-c5ccc(Cl)cc5)cs4)c2=O)C(=O)CC(C)(C)C3)c1	nt	i	nt	nt	i
CCOc1ccccc1C(=O)Oc1c(Sc2ccccc2)c(C)nn1C(C)(C)C	nt	i	nt	nt	i
O=C(CSc1nc2ccccc2n1Cc1ccccc1)N1CCN(c2ccc(F)cc2)CC1	nt	i	nt	nt	i
Cc1ccc(-c2csc(N3CCN(c4ccc5nc(-c6ccncc6)n(CCN6CCCCC6)c5c4)CC3)n2)cc1	i	i	i	i	i
O=C(c1ccco1)N1CCC(c2nc3c(nnn3Cc3ccccc3Cl)c(=O)[nH]2)CC1	i	i	i	i	i
CN(CC(=O)Nc1ccc(Cl)c(C(F)(F)F)c1)C(=O)Cc1ccsc1	-89.1	i	i	i	i
COCOc1ccc(C=O)cc1OCOC	i	i	i	i	i
CC(=O)N1CCN(c2csc3ccc(Cl)cc3c2=O)CC1	nt	i	nt	nt	i
COc1ccc(-c2nc(C#N)c(N3CCCCCC3)o2)cc1OC	i	8.2µM	i	i	i
CN(C)c1ccc(NC(=O)CSc2nnc(-c3cccs3)n2Cc2ccco2)cc1	i	7.31µM	i	i	?
Cc1cc(C)c2c(c1)/C(=c1/sc3n(c1=O)CN(c1ccccc1)CN=3)C(=O)N2	i	16µM	i	?	?
COc1ncccc1C(=O)NC1CCCc2c1cnn2-c1cc(C)cc(C)c1 (configuration not stated)	-56	i	i	i	?
CCOC(=O)C1=CN(CC)S(=O)(=O)NC1c1ccc2ccccc2c1 (configuration not stated)	i	i	i	i	i
O=C(O)c1cc(/C=C/c2ccc(N3CCOCC3)c([N+](=O)[O-])c2)nc2ccccc12	i	i	i	i	i
SMILES	IL1B secr inh	KB-V1 MDR tox	HT1080NT lethal	HT1080 IDH1KD tx	KB-3-1 tox
Cc1cc(C)c2ccccc2n1	nt	i	nt	nt	i
Cc1nn(-c2ccccc2)c(C)c1/C=N/NC(=O)c1cc(C(C)(C)C)[nH]n1	i	?	i	i	i
CCN/N=C(\Cc1nc2ccccc2[nH]1)c1ccccc1	i	i	i	i	i
N#C/C(=N\Nc1ccc(Cl)cc1)C(N)=S	-81	i	9.2µM	2.3µM	i
O=C(NCCC1=CCCCC1)c1cnccn1	i	i	i	i	i
COc1cc(NC(=O)CNS(=O)(=O)c2cccs2)cc(OC)c1OC	nt	?	nt	nt	i
O=C(c1ccco1)N1CCN(Cc2cccc([N+](=O)[O-])c2)CC1	i	i	i	i	i
C=CCNc1nc(-c2ccccc2)c(C(=O)OCC)cc1C#N	i	?	?	?	10µM
COc1ccc(C2=Nc3ccccc3N(C(=O)c3ccncc3)C2C(=O)NC(C)C)cc1 (configuration not stated)	i	?	i	i	i
Cc1cnc(NC(=O)c2cccc(S(=O)(=O)N3CCOCC3)c2)s1	i	i	i[9.24 µM]	i	i
O=C(/C=C/c1cccs1)Nc1ccc(Br)cn1	i	0.37µM	0.12µM	0.18µM	1.3µM
O=C(Nc1cc(S(=O)(=O)N2CCOCC2)ccc1N1CCCC1)c1ccccc1F	i	i	i	i	i
COCOCCn1cc(CN2CCS(=O)(=O)N(Cc3ccc(-c4ccc(Cl)c(Cl)c4)cc3)C(C)C2=O)nn1 (configuration not stated)	i	?	23.1µM	?	14.6µM
OCCN1CCN(c2nc(-c3ccccc3O)nc3ccccc23)CC1	-82	?	?	?	i
CNC(=S)NN=C(C)CCCC(C)=NNC(=S)NC	-105	i	i	i	?
O=C(COC(=O)c1ccccc1SCC(=O)NC1CCS(=O)(=O)C1)NC1CCS(=O)(=O)C1 (configuration not stated)	i	i	i	i	i
CCOc1ccc(C(C(=O)NCC2CCCO2)N(C(=O)c2snc(C(N)=O)c2N)c2ccccc2F)cc1 (configuration not stated)	-72	i	i	i	i
Cc1noc(C)c1C(=O)N1CCN(c2ccc(OCc3ccccc3)cc2)CC1	i	15µM	i	i	?
C[C@@H]1CN([C@H](C)CO)C(=O)CCCn2cc(nn2)CO[C@H]1CN(C)C(=O)c1ccccc1	i	i	i	i	i
COc1ccc(CCNc2c3ccccc3nc3ccccc23)cc1OC	-93.9	?	20.6µM	?	?
c1ccc(CC2CCN(C3=Nc4cccc5cccc3c45)CC2)cc1	i	?	?	21µM	i
Cc1cc(C(=O)CSc2nc3ccc(Cl)cc3[nH]2)c(C)n1Cc1ccco1	i	20.6µM	i	i	i
CCCN(C(=O)c1nc2nc(C)cc(C)n2n1)c1c(N)n(Cc2ccccc2)c(=O)[nH]c1=O	i	i	i	i	i
CN(C)c1ccc(/C=C/c2ccc3ccccc3[n+]2C)cc1	-107	?	?	1.3µM	0.33µM!
CCN(CC(=O)Nc1ccc2c(c1)OCCO2)CC(=O)Nc1ccccc1C(F)(F)F	i	11.6µM	i	i	i
c1ccc(CCCNc2ncnc3nc[nH]c23)cc1	i	i	i	i	?
Cc1cc(N2CCC(C)CC2)nc(SCC(=O)c2ccccc2)n1	-62	?	i	i	i
COc1ccccc1N1CCN(S(=O)(=O)c2ccc(F)cc2)CC1	i	13µM	i	i	i

Screening results from PubChem BioAssay.
